Experimental data from PubChem BioAssay (NCATS).
Results filed as inconclusive are left out. Entries that show only a call come without a potency. The source made the active and inactive calls. Unless noted, calls come from the whole dose curve; as a rule, active = well fitted curve in the direction sought with a large enough effect; inconclusive = small, poorly fitted or top-dose-only effect, or another doubt; inactive = no such curve, though single readings can be large; an effect the other way counts as inactive or inconclusive.

Experiments:
[1] = Cell Viability - LYMP1-002 - Assay at 16 hr (AID 948)
Method in brief: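 Acute cytotoxicity is scored as a concentration-dependent fall in intracellular ATP in a human lymphoblastoid line (LYMP1-002) after 16 hr compound exposure at 37 C, measured by luciferase luminescence.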

[2] = MultiTox-Fluor Cytotoxicity Assay - LYMP1-002 - Live Cells (AID 955);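 note: cells exposed to compound for 16 hours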
Method in brief: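 Cytotoxicity in the human lymphoblastoid line LYMP1-002 is measured as loss of live-cell protease activity after 16 h treatment in complete culture medium. AC50 is derived from Hill-equation fits of qHTS concentration-response data.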

[3] = MultiTox-Fluor Cytotoxicity Assay - LYMP1-002 - Dead Cells (AID 960); note: nearly all actives have a fitted effect of over 60% in size
Method in brief: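 Acute cytotoxicity in a human lymphoblastoid line is scored as rising dead-cell protease signal after 16 hr exposure at 37 C, measured fluorometrically (485/520).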

[4] = MultiTox-Fluor Cytotoxicity Assay - LYMP1-003 - Dead Cells (AID 961); note: nearly all actives have a fitted effect of over 70% in size; note: potency is the fitted concentration of half-maximal effect
Method in brief: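 Dead-cell protease release, detected as bis-AAF-R110 fluorescence at 485/520 nm, was measured in LYMP1-003 cells after 16 h compound treatment at 37 C. AC50 values came from Hill-modeled qHTS curves normalized to DMSO (0%) and 15 uM tetraoctylammonium bromide (100%).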

[5] = MultiTox-Fluor Cytotoxicity Assay - LYMP1-003 - Live Cells (AID 962);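 note: cells exposed to compound for 16 hours at 37 °C; cytotoxic hits lower the live-cell protease signal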
Method in brief: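 Cells plated at 2500 per well and incubated 5 hr; compounds added and incubated 16 hr at 37 C; MultiTox-Fluor reagent added for 60 min at room temperature; fluorescence of liberated AFC measured at 405/510 nm.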

[6] = Cell Viability - LYMP1-003 - Assay at 24 hr (AID 963)
Method in brief: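 Acute toxicity in LYMP1-003 lymphoblastoid cells: 24 hr compound treatment at 37 C, ATP measured with CellTiter-Glo after 30 min at room temperature. AC50 derived by fitting the Hill equation to qHTS titrations.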

[7] = Cell Viability - LYMP2-003 (AID 965);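 note: cells exposed to compounds for 24 h before reading; nearly all actives have a fitted effect of over 50% in size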
Method in brief: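 Acute cytotoxicity is scored as a concentration-dependent drop in intracellular ATP, measured by luciferase luminescence in human lymphoblastoid cells treated for 24 hours at 37 C. AC50 values derive from Hill-equation modelling.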

[8] = Cell Viability - LYMP2-004 (AID 966); note: nearly all actives have a fitted effect of over 65% in size
Method in brief: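 Acute toxicity is scored as a concentration-dependent drop in intracellular ATP, quantified by luciferase luminescence, in human lymphoblastoid cells exposed to compound for 24 hr. AC50 derives from Hill-equation modelling.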

[9] = Cell Viability - LYMP2-005 (AID 967); note: series mostly up to about 92 µM
Method in brief: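 qHTS viability screen in LYMP2-005 cells: 24 h at 37 C with compound, ATP luminescence via CellTiter-Glo, AC50 from Hill curves.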

[10] = Cell Viability - LYMP2-009 (AID 968); note: series mostly up to about 92 µM; nearly all actives have a fitted effect of over 55% in size
[11] = Cell Viability - LYMP2-011 (AID 969); note: nearly all actives have a fitted effect of over 60% in size
Method in brief: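 Acute toxicity is scored as a concentration-dependent drop in intracellular ATP of a human lymphoblastoid line after 24 hr treatment. Values are AC50s modeled with the Hill equation.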

[12] = Cell Viability - LYMP2-013 (AID 970); note: series mostly up to about 92 µM; nearly all actives have a fitted effect of over 55% in size
Method in brief: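 Acute toxicity was measured in human lymphoblastoid cells (2500/well) exposed to compound titrations for 24 hr, with ATP luminescence (CellTiter-Glo) as read-out and AC50 fitted by Hill equation.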

[13] = Cell Viability - LYMP2-015 (AID 971); note: nearly all actives have a fitted effect of over 55% in size
Method in brief: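 Acute toxicity was scored as a concentration-dependent drop in intracellular ATP in lymphoblastoid cells after 24 hr compound exposure in complete medium. Detection used CellTiter-Glo luciferase luminescence.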

[14] = Cell Viability - LYMP2-017 (AID 972); note: series mostly up to about 92 µM; nearly all actives have a fitted effect of over 55% in size
Method in brief: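 Steps: plate 2500 lymphoblastoid cells per well; incubate 5 hr at 37 C; add compound across a concentration series and incubate 24 hr at 37 C; add CellTiter-Glo and read luminescence after 30 min at room temperature; fit Hill curves for AC50.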

[15] = Cell Viability - LYMP2-019 (AID 973); note: nearly all actives have a fitted effect of over 55% in size
Method in brief: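 Cells plated at 2500/well and allowed 5 hr at 37 C before compound addition. After 24 hr incubation, CellTiter-Glo reagent was added, plates sat 30 min at room temperature, and luminescence was recorded.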

[16] = Cell Viability - LYMP2-021 (AID 974)
Method in brief: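 Concentration-response cytotoxicity in a human lymphoblastoid line: 24 hr treatment at 37 C in complete culture medium, tetraoctylammonium bromide as positive control, luminescent ATP quantitation as viability measure.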

[17] = Cell Viability - LYMP2-023 (AID 975)
Method in brief: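 Concentration-dependent drop in intracellular ATP measures acute cytotoxicity in a human lymphoblastoid line treated for 24 hours in complete culture medium. AC50 values are taken from Hill-equation fits of qHTS data.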

[18] = Cell Viability - LYMP2-025 (AID 976); note: series mostly up to about 92 µM
Method in brief: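 In qHTS format, LYMP2-025 lymphoblastoid cells in complete culture medium received compound for 24 hr; ATP-based CellTiter-Glo signal gave viability, with AC50 derived by Hill equation.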

[19] = Cell Viability - LYMP2-002 (AID 977);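 note: series mostly up to about 92 µM; compound exposure lasted 24 h at 37 °C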
Method in brief: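 Human lymphoblastoid LYMP2-002 cells, 2500 per well, exposed to compounds for 24 h at 37 C in complete medium; viability read as intracellular ATP by CellTiter-Glo luminescence, AC50 from Hill fits.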

[20] = molecular target: Pyruvate kinase PKM (Homo sapiens) (UniProt P14618); assay: qHTS Assay for Activators of Human Muscle Pyruvate Kinase (AID 954; active = well fitted curve in the direction sought with a large enough effect, not every such curve was filed as active)
Chain of Pyruvate kinase PKM (Homo sapiens) (P14618 whole entry, looked up): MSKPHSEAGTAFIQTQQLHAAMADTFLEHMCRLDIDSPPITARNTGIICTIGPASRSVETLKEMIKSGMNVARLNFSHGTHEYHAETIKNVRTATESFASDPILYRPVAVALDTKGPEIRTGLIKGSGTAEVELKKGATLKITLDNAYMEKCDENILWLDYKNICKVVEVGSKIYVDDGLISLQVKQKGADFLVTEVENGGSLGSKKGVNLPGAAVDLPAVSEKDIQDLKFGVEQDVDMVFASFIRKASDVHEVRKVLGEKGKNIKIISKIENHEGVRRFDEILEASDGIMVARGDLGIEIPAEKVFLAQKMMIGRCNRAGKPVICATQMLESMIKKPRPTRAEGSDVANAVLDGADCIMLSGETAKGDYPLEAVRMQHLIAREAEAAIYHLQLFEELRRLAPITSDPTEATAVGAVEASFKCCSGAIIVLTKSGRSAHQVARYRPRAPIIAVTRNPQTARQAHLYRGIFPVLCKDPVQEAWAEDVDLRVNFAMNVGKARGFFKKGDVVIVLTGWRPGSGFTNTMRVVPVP
Method in brief: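 Human PKM2 activity is measured as ATP generation, detected by luciferase-coupled luminescence. The enzyme (0.1 nM) acts on 0.5 mM PEP and 0.1 mM ADP for 1 h at ambient temperature; data are normalized to uninhibited and full-inhibition wells.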

| Structure (SMILES) | outcome [1] | outcome [2] | outcome [3] | Potency [4] | outcome [5] | outcome [6] | outcome [7] | outcome [8] | outcome [9] | outcome [10] | outcome [11] | outcome [12] | outcome [13] | outcome [14] | outcome [15] | outcome [16] | outcome [17] | outcome [18] | outcome [19] | outcome [20] |
| --- | --- | --- | --- | --- | --- | --- | --- | --- | --- | --- | --- | --- | --- | --- | --- | --- | --- | --- | --- | --- |
| NC(=O)c1ccccc1O | inactive | inactive | inactive | inactive | inactive | inactive | inactive | inactive | inactive | inactive | inactive | inactive | inactive | inactive | inactive | inactive | inactive | inactive | inactive |  |
| Oc1ccc(Cl)cc1Cc1cc(Cl)ccc1O | inactive | inactive | inactive |  | inactive | inactive |  |  |  |  |  |  |  |  |  |  |  |  |  |  |
| CC(C)(C)NC[C@H](O)COc1nsnc1N1CCOCC1 |  |  |  |  |  |  |  |  |  |  |  |  |  |  |  |  |  |  |  | inactive |
| CCOc1ccccc1C(N)=O | inactive | inactive | inactive | inactive | inactive | inactive | inactive | inactive | inactive | inactive | inactive | inactive | inactive | inactive | inactive | inactive | inactive | inactive | inactive |  |
| CN=C(N)NCCC[C@H](N)C(=O)O |  |  |  |  |  |  |  |  |  |  |  |  |  |  |  |  |  |  |  | inactive |
| C/C=C/c1ccc(O)c(OC)c1 | inactive | inactive | inactive | inactive | inactive | inactive | inactive | inactive | inactive | inactive | inactive | inactive | inactive | inactive | inactive | inactive | inactive | inactive | inactive |  |
| C=C[C@H]1CN2CC[C@H]1C[C@@H]2[C@@H](O)c1ccnc2ccc(OC)cc12 | inactive | inactive |  | inactive | inactive | inactive | inactive | inactive | inactive | inactive | inactive | inactive | inactive | inactive | inactive | inactive | inactive | inactive | inactive |  |
| CCCCC(CC)COC(=O)c1ccc(N(C)C)cc1 (stereo unspecified) | inactive | inactive |  | inactive | inactive | inactive | inactive | inactive | inactive | inactive | inactive | inactive | inactive | inactive | inactive | inactive | inactive | inactive | inactive |  |
| O=C(O)c1ccc(S(=O)(=O)N(Cl)Cl)cc1 | inactive | inactive | inactive | inactive | inactive | inactive | inactive | inactive | inactive | inactive | inactive | inactive | inactive | inactive | inactive | inactive | inactive | inactive | inactive |  |
| CCOc1ccc(NC(C)=O)cc1 | inactive | inactive | inactive | inactive | inactive | inactive | inactive | inactive | inactive | inactive | inactive | inactive | inactive | inactive | inactive | inactive | inactive | inactive | inactive |  |
| COc1ccc(C(Cl)=C(c2ccc(OC)cc2)c2ccc(OC)cc2)cc1 | inactive | inactive | inactive | inactive | inactive | inactive | inactive | inactive |  | inactive | inactive | inactive | inactive | inactive | inactive | inactive | inactive | inactive | inactive |  |
| COc1cc([C@H]2Oc3cc([C@H]4Oc5cc(O)cc(O)c5C(=O)[C@@H]4O)ccc3O[C@@H]2CO)ccc1O | inactive | inactive | inactive | inactive | inactive | inactive | inactive | inactive | inactive | inactive | inactive | inactive | inactive | inactive | inactive | inactive | inactive | inactive | inactive |  |
| NC(N)=NCc1cccc(I)c1 |  |  |  |  |  |  |  |  |  |  |  |  |  |  |  |  |  |  |  | inactive |
| OC[C@H]1O[C@@H]2O[C@H]3[C@H](O)[C@@H](O)[C@@H](O[C@H]4[C@H](O)[C@@H](O)[C@@H](O[C@H]5[C@H](O)[C@@H](O)[C@@H](O[C@H]6[C@H](O)[C@@H](O)[C@@H](O[C@H]7[C@H](O)[C@@H](O)[C@@H](O[C@H]8[C@H](O)[C@@H](O)[C@@H](O[C@H]1[C@H](O)[C@H]2O)O[C@@H]8CO)O[C@@H]7CO)O[C@@H]6CO)O[C@@H]5CO)O[C@@H]4CO)O[C@@H]3CO | inactive | inactive | inactive | inactive | inactive | inactive | inactive | inactive |  | inactive | inactive | inactive | inactive | inactive | inactive | inactive | inactive | inactive | inactive |  |
| Oc1c(Cl)cc(Cl)c(Cl)c1Cc1c(O)c(Cl)cc(Cl)c1Cl | inactive |  |  | 50.1 µM (active) |  | inactive |  |  |  |  |  |  |  |  |  |  |  |  |  |  |
| CN(C)CCC[C@@]1(c2ccc(F)cc2)OCc2cc(C#N)ccc21 |  |  |  |  |  |  |  |  |  |  |  |  |  |  |  |  |  |  |  | inactive |
| CCCN(CCC)S(=O)(=O)c1ccc(C(=O)O)cc1 | inactive | inactive | inactive | inactive | inactive | inactive | inactive | inactive | inactive | inactive | inactive | inactive | inactive | inactive | inactive | inactive | inactive | inactive | inactive |  |
| NCCNc1cccc2ccccc12 | inactive | inactive | inactive | inactive | inactive | inactive | inactive | inactive |  | inactive | inactive | inactive | inactive | inactive | inactive | inactive | inactive | inactive | inactive |  |
| COc1ccc(C(=O)c2ccccc2)c(O)c1 | inactive | inactive | inactive | inactive | inactive | inactive | inactive | inactive | inactive | inactive | inactive | inactive | inactive | inactive | inactive | inactive | inactive | inactive | inactive |  |
| CN1CCC[C@@H]1CCO[C@](C)(c1ccccc1)c1ccc(Cl)cc1 |  |  |  |  |  |  |  |  |  |  |  |  |  |  |  |  |  |  |  | inactive |
| NS(=O)(=O)Cc1noc2ccccc12 |  |  |  |  |  |  |  |  |  |  |  |  |  |  |  |  |  |  |  | inactive |
